Compound activity from PubChem.
The list is not random: actives were taken first. Their share in the collection is about 6.7%.
C diff growth: C. difficile growth inhibition; Clostridium difficile clinical isolate growth, OD600, 24 h; stronger effect = lower value; growth activity, negative = inhibition, % at 16 µg/mL (by protocol); 86,000 tested, 0.25% active; AID 1259249;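 active = mean growth activity at or below -80% and every replicate also at or below -80%; inconclusive = mean at or below -80% but some replicate above -80%; inactive = mean growth activity above -80%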;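 note: 0% = DMSO wells and -100% = levofloxacin 16 µg/mL wells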
Pf Dd2 inh: blocks growth of Plasmodium falciparum Dd2 parasites | P. falciparum Dd2 growth, SYBR Green, 72 h; stronger effect = lower value | activity change, % at 10 µM | 94,000 tested, 2.3% active | AID 1159554; in the data active = activity change below about -80%; inconclusive = no clear call, values can overlap the other calls
T cruzi growth-1: blocks T. cruzi growth in NIH3T3 culture; T. cruzi beta-gal in NIH3T3, GalScreen luminescence, 90 h; inhibition, % at 8.34 µM; 77,000 tested, 5.9% active; AID 624255;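 active = mean inhibition above about 93%, with at least 55% of replicates each passing it, limit read from the data, passing the limit was not always enough; inconclusive = only one of those two conditions holds; inactive = neither condition holds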
T cruzi growth-2: inhibitors of T. cruzi proliferation. shares compounds with T cruzi growth-1. T. cruzi beta-gal in NIH3T3, GalScreen luminescence, 90 h. AID 651739. inhibition, % at 8.35 µM. 5,600 tested, 72% active;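 active = mean replicate inhibition above about 95% and at least 55% of replicates individually reaching it, limit read from the data; inconclusive = only one of the two criteria is met; inactive = neither criterion is met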
T cruzi growth-3: blocks T. cruzi growth in NIH3T3 host cells. AID 651740. inhibition, % at 2.09 µM. 5,600 tested, 21% active. T. cruzi beta-gal in NIH3T3, GalScreen luminescence, 90 h. shares compounds with T cruzi growth-1;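 active = mean inhibition above about 95%, with at least 55% of replicates also reaching it, limit read from the data; inconclusive = meets just one of the two conditions; inactive = meets neither condition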;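 note: plate controls were neutral control median for no effect and positive control median for full effect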
3T3 cytotox: kills mouse NIH/3T3 fibroblasts; shares compounds with T cruzi growth-1; NIH/3T3 viability, CellTiter-Glo ATP luminescence, 90 h; cytotoxicity (signal decrease), % at 8.35 µM; 5,600 tested, 14% active;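 active = mean signal decrease across replicates above about 35% based on untreated-well scatter, with enough replicates individually passing, limit read from the data; inconclusive = no rule stated though some were filed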;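 note: 0% = median of neutral control wells and 100% = median of positive control wells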
NIH3T3 tox 2: cytotoxicity in mouse NIH/3T3 fibroblasts; shares compounds with T cruzi growth-1; NIH/3T3 viability, CellTiter-Glo ATP luminescence, 90 h; inhibition, % at 24.9 µM; 5,600 tested, 56% active; AID 651744;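 active = mean loss of cell viability signal at or above a set limit, and enough replicates individually reaching it; inconclusive = meets only the mean limit or only the replicate share; inactive = meets neither condition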;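 note: 0% = median of neutral control wells and 100% = median of positive control wells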
An asterisk follows results filed as active; ? = inconclusive; nt = no result shown.

SMILES	C diff growth	Pf Dd2 inh	T cruzi growth-1	T cruzi growth-2	T cruzi growth-3	3T3 cytotox	NIH3T3 tox 2
COc1cccc(S(=O)(=O)N(C)C[C@@H]2Oc3ncc(C#CC(C)C)cc3C(=O)N([C@H](C)CO)C[C@@H]2C)c1	-3.5	-18.9	96.3*	83.7	18.7	15.3	52.1*
COc1ccc(S(=O)(=O)Nc2ccc3c(c2)C(=O)N([C@@H](C)CO)C[C@H](C)[C@H](CN(C)Cc2ccc(-c4ccccc4)cc2)O3)cc1	32.4	9.0	?	103.5*	18.7	10.7	88.0*
Cc1cccc(-c2ccc(C3[C@@H]4CN(C(=O)Nc5ccccc5)C[C@H]3N4)cc2)c1 (stereo partly specified)	54.9	-15.4	nt	nt	nt	nt	nt
C[C@H]1CN([C@@H](C)CO)C(=O)Cc2cc(N(C)C)ccc2O[C@@H]1CN(C)Cc1ccc2c(c1)OCO2	1.1	-2.1	107.2*	101.3*	63.0	1.2	11.5
CNC(=O)C[C@@H]1CC[C@H]2[C@@H](COc3ccc(NC(=O)c4ccc(C(F)(F)F)cc4)cc3C(=O)N2C)O1	3.9	-14.1	6.7	nt	nt	nt	nt
O=S(=O)(Cc1ccccc1)N1CCCCN2[C@@H](CO)[C@H](c3ccc(C#Cc4ccccc4)cc3)[C@@H]2C1	5.6	-79.5	116.7*	100.1*	82.1	51.2*	106.0*
O=C(c1cccc(F)c1)N1CCCCN2[C@H](C1)[C@@H](c1ccc(-c3ccncc3)cc1)[C@@H]2CO	-3.0	-6.7	85.5	nt	nt	nt	nt
CO[C@@H]1CN(C)C(=O)c2ccc(NS(=O)(=O)CC(F)(F)F)cc2OC[C@@H](C)N(Cc2nccs2)C[C@H]1C	nt	-0.6	-5.7	nt	nt	nt	nt
C[C@H]1CN([C@@H](C)CO)C(=O)c2cccc(NC(=O)Nc3ccc(C(F)(F)F)cc3)c2O[C@H]1CN(C)Cc1ccc2c(c1)OCO2	nt	-25.1	99.4*	105.7*	103.1*	4.5	97.7*
CO[C@H]1CN(C)C(=O)c2cc(NC(=O)C3CCCCC3)ccc2OC[C@H](C)NC[C@H]1C	nt	-5.3	106.8*	9.1	-2.8	6.9	4.4
C[C@@H]1CN([C@@H](C)CO)C(=O)c2cc(C3=CCCCC3)cnc2O[C@@H]1CN(C)Cc1cccc(F)c1	16.2	-0.6	111.9*	98.2*	54.5	3.6	43.5*
C[C@H]1CN([C@@H](C)CO)C(=O)c2cccc(NC(=O)Nc3ccccc3)c2O[C@@H]1CN(C)Cc1ccc(C(=O)Nc2ccccc2N)cc1	-0.3	-87.7*	99.7*	101.4*	98.5*	?	79.9*
C[C@@H]1CCCCO[C@H](CN(C)C(=O)Nc2cccc3ccccc23)[C@H](C)CN([C@@H](C)CO)C(=O)c2cc(NC(=O)Nc3cccc4ccccc34)ccc2O1	nt	-21.5	38.4	nt	nt	nt	nt
CCCC#Cc1ccc([C@@H]2[C@@H](CO)N(C(=O)C3CC3)[C@H]2C#N)cc1	-1.2	-13.9	101.3*	97.7*	69.9	-4.9	35.8*
COc1ccc(-c2cnc3c(c2)C(=O)N([C@H](C)CO)C[C@H](C)[C@H](CN(C)Cc2cccc(C)c2)O3)cc1	3.2	39.4	-3.5	nt	nt	nt	nt
C[C@H](CO)N1C[C@H](C)[C@H](CN(C)Cc2ccc(Cl)c(Cl)c2)Oc2ccc(NS(=O)(=O)c3ccccc3)cc2C1=O	0.8	10.9	nt	nt	nt	nt	nt
O=C(C[C@H]1CC[C@H]2[C@@H](COC[C@H](O)CN2C(=O)Nc2ccc(Cl)c(Cl)c2)O1)NCc1ccccc1	nt	-0.6	51.3	nt	nt	nt	nt
N#C[C@H]1[C@H](c2ccc(C#Cc3ccc(F)cc3)cc2)[C@H](CO)N1C(=O)Nc1ccc(F)cc1	2.6	-21.8	94.9	nt	nt	nt	nt
O=C(C[C@H]1CC[C@H]2[C@@H](COC[C@H](O)CN2Cc2ccc(Cl)cc2)O1)NCCc1ccccc1	-12.3	nt	85.0	nt	nt	nt	nt
CC(C)CC#Cc1ccc2c(c1)O[C@@H](CN(C)C(=O)c1cccc(F)c1)[C@H](C)CN([C@@H](C)CO)S2(=O)=O	-4.0	-59.2	124.3*	103.0*	110.3*	62.4*	104.7*
CCCC#Cc1ccc([C@@H]2[C@@H](CO)N3CCCCN(S(=O)(=O)c4ccccc4C)C[C@@H]23)cc1	-0.1	-31.9	115.7*	98.2*	78.9	17.3	101.6*
